Most compounds without a hit are left out; they make up all but 1.9% or so of the library.
APP 5UTR inh: inhibitors of APP translation via 5'UTR reporter, primary screen, APP 5'UTR luciferase, SH-SY5Y cells; inhibition, % at 2 µM; AID 1285, 2008; 190,000 compounds, 0.82% hits; SH-SY5Y APP 5'UTR-luciferase reporter, luminescence;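 active = inhibition above a set limit, derived from the sample mean plus 3 SD, cut at about 45% in these data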
KLF5 inhibitor: KLF5 expression inhibitors, primary screen, DLD-1 cells, luminescence; DLD-1 KLF5 promoter-luciferase reporter; inhibition, % at 5 µM; 290,000 compounds, 0.23% hits;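 active = inhibition above a per-plate limit of that plate's mean compound inhibition plus 3 SD, cut at about 60% in these data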;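 also: 0% = DMSO wells and 100% = LY294002 at 200 µM; higher means less KLF5 promoter-driven luciferase light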
BaF3 parental: parental Ba/F3 cell viability inhibition, counter-screen for JAK2V617F inhibitor project, murine pro-B, CellTiter-Glo luminescence. CellTiter-Glo ATP luminescence. 220,000 compounds, 1.1% hits. inhibition, % at 5.6 µM;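 active = inhibition above a per-campaign cutoff, the mean inhibition of all tested compounds plus 3 SD, cut at about 27% in these data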;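 also: 0% = DMSO wells and 100% = JAK Inhibitor I control wells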
IEC-6 tox: cytotoxicity in IEC-6 intestinal epithelial cells, primary screen, cytotoxicity control for KLF5 inhibitor project, cell-based, luminescence | IEC-6 cytotoxicity, luminescence viability | inhibition, % at 5 µM | 290,000 compounds, 0.78% hits | AID 1825, 2009; in the data active = inhibition above about 22%;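 also: 0% = plate median of test compound wells and 100% = cytotoxic reference compound wells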
Ba/F3 V617F tox: reduced viability of JAK2V617F-dependent Ba/F3 cells, primary screen, JAK2V617F inhibitor project, cell-based, Ba/F3 EpoR-JAK2V617F, luminescence. ATP luminescence. inhibition, % at 5.6 µM. 220,000 compounds, 1.1% hits. AID 1446, 2008;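 active = inhibition above the campaign mean plus 3 SD over all tested compounds, cut at about 24% in these data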;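 also: cytokine-independent growth of Ba/F3 cells driven by EpoR plus mutant JAK2; 0% = DMSO-treated cells and 100% = JAK inhibitor I control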
BaF3 parental 2: parental Ba/F3 cell viability inhibition, counter-screen for JAK2V617F inhibitor project, murine pro-B, CellTiter-Glo luminescence; shares compounds with Ba/F3 V617F tox; cells kept alive by added IL-3; inhibition, % at 5.6 µM; 580 compounds, 31% hits; AID 1520, 2009;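 active = cell growth inhibition above the hit limit set in the earlier mutant JAK2 cell screen, cut at about 27% in these data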;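 also: plate controls were DMSO-treated cells for no effect and JAK Inhibitor I control wells for full effect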
JAK2V617F confrm: viability loss in Ba/F3 EpoR-JAK2V617F cells, confirmation, JAK2V617F inhibitor project, cell-based, luminescence, triplicate; shares compounds with Ba/F3 V617F tox; CellTiter-Glo luminescence; inhibition, % at 5.6 µM; 580 compounds, 66% hits;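 active = mean inhibition above the hit cutoff derived in the earlier primary screen, cut at about 25% in these data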;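 also: 0% = DMSO-treated cells and 100% = JAK inhibitor I control wells; higher means lower luminescence from reduced cell ATP and viability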
The depositor's hits bear a star; / = not tested or not shown.

SMILES | APP 5UTR inh | KLF5 inhibitor | BaF3 parental | IEC-6 tox | Ba/F3 V617F tox | BaF3 parental 2 | JAK2V617F confrm
CCOc1cc(S(=O)(=O)n2ccc(C)n2)ccc1Br | 11 | -7 | 13 | 2 | 30* | -8 | -3
COc1ccc([N+](=O)[O-])c(S(=O)(=O)c2ccc(Cl)cc2)n1 | / | 11 | -7 | 3 | 43* | 2 | 70*
CCCNC(=O)NC1CCCc2ccccc21 (stereo not given) | 4 | -28 | 5 | 1 | 2 | / | /
Cc1ccccc1OCC(O)Cn1c(=N)n(Cc2ccccc2)c2ccccc21 (stereo not given) | / | -15 | 17 | 6 | 48* | 21 | 53*
CCOc1ccc(N2CC(C(=O)Nc3cccnc3)CC2=O)cc1 (stereo not given) | / | -13 | / | 2 | / | / | /
FC(F)(F)c1cccc(Cn2nnnc2-c2cccc(C(F)(F)F)c2)c1 | -17 | -52 | 5 | 4 | 0 | / | /
CCCCOc1ccc(CSC(CC(=O)O)C(=O)O)cc1 (stereo not given) | 1 | -15 | -1 | -5 | -1 | / | /
COc1ccc(Nc2nc(N3CCCC3)nc3ccccc23)c(OC)c1 | 36 | -27 | 18 | 10 | 47* | 6 | 11
O=C(Cc1cccc2ccccc12)Nc1ccc(O)cc1C(=O)O | / | 3 | / | -1 | / | / | /
CCOc1ccc(CNC(=S)Nc2ccccc2)cc1Cl | / | -25 | / | 1 | / | / | /
O=Cc1ccc(Sc2nnc(-c3ccccc3)o2)c([N+](=O)[O-])c1 | -5 | -38 | 5 | -4 | 4 | / | /
Cc1noc(NC(=O)c2ccc(Cl)c(Cl)c2)c1Cl | -1 | -36 | 4 | 6 | 29* | -2 | 47*
CCOc1ccc(C(=O)OCC(=O)N2CCCC2)cc1 | / | -35 | / | -5 | / | / | /
CCn1cc(CN2CCN(Cc3ccc(C)o3)C(CCO)C2)c2ccccc21 (stereo not given) | 11 | -33 | 7 | 5 | 44* | 0 | 4
CCCCC1CC(CSc2ncn[nH]2)OC1=O (stereo not given) | -4 | -31 | 0 | -1 | 0 | / | /
COc1cccc(NC(=O)N2CCC(NC(=O)C3CCCCC3)CC2)c1 | / | -16 | / | 3 | / | / | /
NC1=NC2(CCCCC2)N(c2ccc(F)cc2)C(N)=N1 | 4 | -31 | 11 | -5 | 24* | -4 | 33*
NS(=O)(=O)c1ccc(N=Nc2c(O)ccc3ccccc23)cc1 | 9 | -49 | 9 | 4 | 2 | / | /
Cc1nn(Cc2ccc(Cl)cc2Cl)c(C)c1NC(=O)CCl | -10 | -70 | 5 | -1 | 30* | 5 | 64*
C=CCn1c(O)c(N=NC(=O)OCC)c2ccccc21 | 13 | -15 | 4 | -3 | -2 | / | /
COc1ccc(OCC(O)Cn2c(=N)n(CCN3CCCCC3)c3ccccc32)cc1 (stereo not given) | 15 | -24 | 14 | 1 | 34* | 0 | 20
COCCN(CC(=O)NCC1CCCO1)C(=O)CCC(=O)Nc1cc(C)on1 (stereo not given) | -3 | 2 | 1 | -6 | 35* | -5 | -8
O=C(CSc1ccc2ccccc2c1Br)Nc1cccc(S(=O)(=O)NC2=NCCCCC2)c1 | 0 | 4 | 1 | 15 | 33* | 3 | 75*
Nc1ccccc1Nc1cccc(C(F)(F)F)c1 | 7 | -38 | 0 | -8 | 42* | 40* | 93*
Cc1ccc(C)c(N2CCN(CCCNC(=O)Cn3cccc3C(=O)c3ccccc3C)CC2)c1 | -2 | -24 | 2 | 15 | 41* | 2 | 29*
SMILES | APP 5UTR inh | KLF5 inhibitor | BaF3 parental | IEC-6 tox | Ba/F3 V617F tox | BaF3 parental 2 | JAK2V617F confrm
Cc1ccc2cc(CCNC(=O)CC(C)C)c(=O)[nH]c2c1 | -16 | -33 | 8 | 7 | 69* | -3 | -2
CC(=O)N1c2ccc(S(=O)(=O)NCCC(=O)Nc3ccc(C)c(F)c3)cc2CC1C (stereo not given) | / | -24 | / | 0 | / | / | /
CCOC(=O)c1nc(C)nc(Sc2n[nH]c(-c3ccccc3)n2)c1C | / | -24 | -1 | -11 | -1 | / | /
CC(C)C1C(C#N)=C(N)Oc2n[nH]c(-c3ccc4ccccc4c3)c21 (stereo not given) | 55* | 37 | 10 | 12 | 33* | 26 | 68*
COc1ccc(C(C)=O)cc1COc1ccccc1[N+](=O)[O-] | 20 | -40 | 1 | 3 | -1 | / | /
O=C(O)CC(NC(=O)Nc1ccccc1)c1ccc(OC2CCCC2)cc1 (stereo not given) | 2 | -4 | 4 | 3 | 33* | -4 | -6
Cc1ccc(C2C(C#N)=C(N)Oc3cc(N)ccc32)cc1 (stereo not given) | / | -43 | / | -4 | / | / | /
CC(=O)NNC(=O)c1[nH]c2ccc(Cl)cc2c1-c1ccccc1 | / | -8 | -1 | -4 | -1 | / | /
CCOc1cc(C(=O)Nc2ccc(N3CCN(S(C)(=O)=O)CC3)cc2)cc(OCC)c1OCC | -4 | -11 | 5 | -5 | 100* | -1 | 7
CCCC(=O)N(C1CC(C)C(C#N)(C#N)C1(C#N)C#N)N(C)C (stereo not given) | / | 11 | -2 | 9 | 46* | -1 | 62*
CCC(C)(C)NC(=O)C(c1ccc(C)o1)N(Cc1ccc2c(c1)OCO2)C(=O)c1snc(C(N)=O)c1N (stereo not given) | / | -10 | / | 0 | / | / | /
Nc1[nH]nc2nc3ccccc3cc12 | -5 | -11 | 6 | 0 | -1 | / | /
O=C(NC(NNc1ccc([N+](=O)[O-])cc1)(C(F)(F)F)C(F)(F)F)c1ccc(Cl)cc1 | -4 | -17 | 1 | 8 | 29* | -6 | -3
CCOc1ncccc1C(=O)Nc1ccc(C)cn1 | / | -34 | / | 1 | / | / | /
COn1c(=O)c(-c2cccs2)[n+]([O-])c2ccccc21 | 8 | 15 | 3 | 9 | 4 | / | /
Cc1ccccc1-c1nn(-c2ccc(F)cc2F)cc1CNCCCN(C)C | -3 | -34 | 10 | 4 | 26* | 3 | 21
Cc1oc2cc(Br)c(O)c(Br)c2c1-c1ccccc1 | / | -39 | / | -1 | / | / | /
COC(=O)C1(C)Cc2cc(OC(C)=O)c(OC(C)=O)cc2N1 (stereo not given) | / | -14 | 17 | 0 | 37* | 4 | 46*
COc1ccc(CCNC(=O)C(NS(=O)(=O)c2ccc3c(c2)CCN3C(C)=O)C(C)C)cc1OC (stereo not given) | 12 | -27 | 11 | -3 | 65* | -4 | -2
CCN1CCN(S(=O)(=O)c2ccc(C(=O)Nc3sc4c(c3C(N)=O)CCN(CC)C4)cc2)CC1 | / | -5 | / | -1 | / | / | /
